Assay in all cases: phage ELISA signal ratio (GST-PRM binding over GST background); higher = stronger binding of peptide-phage to the PRM
On the technique in general: In an ELISA, binding on a coated surface is turned into a signal by an enzyme label.

In assay [1] the target is CKS1B 1-79 CKS (domain begin residue: 1, domain end residue: 79), P61024. On the procedure: (§1)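 Phage-displayed random hexadecapeptides (Cys-free, flanked by invariant Gly linkers, fused to the M13 P8 major coat protein) were selected over 5 rounds against GST-fused human PRM domains. Individual clones from rounds 4-5 were tested by phage ELISA, and positive clones binding the target but not GST were sequenced. Values are the ELISA signal ratio of target over background (GST); the background signal is given separately.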
Sequence of CKS1B 1-79 CKS (domain begin residue: 1, domain end residue: 79), P61024 (P61024 whole entry, the tested form may be a part): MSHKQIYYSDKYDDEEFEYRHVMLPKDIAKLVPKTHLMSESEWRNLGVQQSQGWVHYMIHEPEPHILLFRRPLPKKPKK

The target of assay [2] is DEPDC6 20-129 DEP (domain begin residue: 20, domain end residue: 129). On the procedure: as §1
Assay [3] deals with CBX3 109-173 Chromo_shadow (domain begin residue: 109, domain end residue: 173), Q13185. On the procedure: as §1
Sequence of CBX3 109-173 Chromo_shadow (domain begin residue: 109, domain end residue: 173), Q13185 (Q13185 whole entry): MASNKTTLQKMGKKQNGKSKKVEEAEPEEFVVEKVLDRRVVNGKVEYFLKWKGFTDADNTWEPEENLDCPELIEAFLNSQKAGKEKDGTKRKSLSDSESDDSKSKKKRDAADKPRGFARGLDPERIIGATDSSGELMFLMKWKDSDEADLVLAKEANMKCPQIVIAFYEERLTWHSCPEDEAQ
Assay [4] addresses T1, CLTC 1-363 Clathrin_propel+Clathrin-link (domain begin residue: 1, domain end residue: 363), Q00610.
T1 chain: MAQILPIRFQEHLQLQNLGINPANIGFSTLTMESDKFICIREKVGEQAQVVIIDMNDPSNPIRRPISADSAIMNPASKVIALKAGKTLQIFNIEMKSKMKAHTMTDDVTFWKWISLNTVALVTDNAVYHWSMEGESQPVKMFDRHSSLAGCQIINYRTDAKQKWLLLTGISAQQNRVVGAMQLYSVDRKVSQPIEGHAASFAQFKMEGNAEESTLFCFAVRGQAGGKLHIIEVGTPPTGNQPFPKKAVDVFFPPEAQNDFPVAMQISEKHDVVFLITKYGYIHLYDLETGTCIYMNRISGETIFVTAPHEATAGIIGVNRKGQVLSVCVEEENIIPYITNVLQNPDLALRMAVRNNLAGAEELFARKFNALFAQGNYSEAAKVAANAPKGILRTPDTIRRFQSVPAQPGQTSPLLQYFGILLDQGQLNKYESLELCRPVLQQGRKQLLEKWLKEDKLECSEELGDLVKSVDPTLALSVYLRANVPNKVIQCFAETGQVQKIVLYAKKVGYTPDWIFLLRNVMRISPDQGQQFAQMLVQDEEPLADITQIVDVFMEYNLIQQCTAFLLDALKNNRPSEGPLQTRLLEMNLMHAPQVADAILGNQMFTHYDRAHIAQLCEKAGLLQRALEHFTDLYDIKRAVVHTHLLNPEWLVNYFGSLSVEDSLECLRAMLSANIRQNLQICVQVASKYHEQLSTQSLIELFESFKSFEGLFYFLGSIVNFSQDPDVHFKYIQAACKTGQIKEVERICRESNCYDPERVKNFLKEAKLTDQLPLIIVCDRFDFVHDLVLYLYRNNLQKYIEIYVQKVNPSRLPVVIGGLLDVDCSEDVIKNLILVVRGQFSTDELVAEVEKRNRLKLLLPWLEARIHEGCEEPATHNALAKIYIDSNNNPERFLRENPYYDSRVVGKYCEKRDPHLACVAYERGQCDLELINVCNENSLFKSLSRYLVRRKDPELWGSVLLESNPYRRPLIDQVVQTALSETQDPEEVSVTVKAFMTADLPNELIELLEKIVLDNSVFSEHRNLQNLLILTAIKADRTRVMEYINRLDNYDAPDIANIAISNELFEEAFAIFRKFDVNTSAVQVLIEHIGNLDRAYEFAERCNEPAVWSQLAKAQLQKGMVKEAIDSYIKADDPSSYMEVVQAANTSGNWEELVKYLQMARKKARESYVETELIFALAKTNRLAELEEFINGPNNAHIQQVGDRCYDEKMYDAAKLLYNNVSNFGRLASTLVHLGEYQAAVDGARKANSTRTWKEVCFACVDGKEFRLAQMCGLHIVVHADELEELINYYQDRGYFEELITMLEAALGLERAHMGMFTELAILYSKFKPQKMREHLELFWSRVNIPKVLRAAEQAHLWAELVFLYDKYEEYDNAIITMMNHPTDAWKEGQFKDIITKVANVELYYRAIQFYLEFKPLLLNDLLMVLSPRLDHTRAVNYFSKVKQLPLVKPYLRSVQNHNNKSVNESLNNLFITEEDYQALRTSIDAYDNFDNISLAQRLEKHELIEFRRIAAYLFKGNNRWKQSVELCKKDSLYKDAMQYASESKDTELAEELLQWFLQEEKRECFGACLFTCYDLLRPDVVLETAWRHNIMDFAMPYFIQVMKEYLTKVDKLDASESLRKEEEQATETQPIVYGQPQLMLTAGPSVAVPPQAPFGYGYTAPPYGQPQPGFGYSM
The method, then: as §1

For assay [5], the target named is T2, CD2BP2 256-341 GYF (domain begin residue: 256, domain end residue: 341), O95400.
T2 chain: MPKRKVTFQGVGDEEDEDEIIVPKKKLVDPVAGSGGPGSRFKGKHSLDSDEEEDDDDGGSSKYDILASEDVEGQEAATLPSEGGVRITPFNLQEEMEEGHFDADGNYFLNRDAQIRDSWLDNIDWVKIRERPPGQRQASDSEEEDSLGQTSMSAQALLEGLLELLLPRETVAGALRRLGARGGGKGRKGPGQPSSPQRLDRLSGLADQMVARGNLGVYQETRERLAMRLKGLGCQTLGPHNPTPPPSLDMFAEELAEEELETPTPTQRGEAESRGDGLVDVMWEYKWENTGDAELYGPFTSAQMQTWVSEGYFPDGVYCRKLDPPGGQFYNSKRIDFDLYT
The method, then:
as §1

Assay [6] deals with T3, GIGYF2 507-602 GYF (domain begin residue: 507, domain end residue: 602), Q6Y7W6.
T3 chain: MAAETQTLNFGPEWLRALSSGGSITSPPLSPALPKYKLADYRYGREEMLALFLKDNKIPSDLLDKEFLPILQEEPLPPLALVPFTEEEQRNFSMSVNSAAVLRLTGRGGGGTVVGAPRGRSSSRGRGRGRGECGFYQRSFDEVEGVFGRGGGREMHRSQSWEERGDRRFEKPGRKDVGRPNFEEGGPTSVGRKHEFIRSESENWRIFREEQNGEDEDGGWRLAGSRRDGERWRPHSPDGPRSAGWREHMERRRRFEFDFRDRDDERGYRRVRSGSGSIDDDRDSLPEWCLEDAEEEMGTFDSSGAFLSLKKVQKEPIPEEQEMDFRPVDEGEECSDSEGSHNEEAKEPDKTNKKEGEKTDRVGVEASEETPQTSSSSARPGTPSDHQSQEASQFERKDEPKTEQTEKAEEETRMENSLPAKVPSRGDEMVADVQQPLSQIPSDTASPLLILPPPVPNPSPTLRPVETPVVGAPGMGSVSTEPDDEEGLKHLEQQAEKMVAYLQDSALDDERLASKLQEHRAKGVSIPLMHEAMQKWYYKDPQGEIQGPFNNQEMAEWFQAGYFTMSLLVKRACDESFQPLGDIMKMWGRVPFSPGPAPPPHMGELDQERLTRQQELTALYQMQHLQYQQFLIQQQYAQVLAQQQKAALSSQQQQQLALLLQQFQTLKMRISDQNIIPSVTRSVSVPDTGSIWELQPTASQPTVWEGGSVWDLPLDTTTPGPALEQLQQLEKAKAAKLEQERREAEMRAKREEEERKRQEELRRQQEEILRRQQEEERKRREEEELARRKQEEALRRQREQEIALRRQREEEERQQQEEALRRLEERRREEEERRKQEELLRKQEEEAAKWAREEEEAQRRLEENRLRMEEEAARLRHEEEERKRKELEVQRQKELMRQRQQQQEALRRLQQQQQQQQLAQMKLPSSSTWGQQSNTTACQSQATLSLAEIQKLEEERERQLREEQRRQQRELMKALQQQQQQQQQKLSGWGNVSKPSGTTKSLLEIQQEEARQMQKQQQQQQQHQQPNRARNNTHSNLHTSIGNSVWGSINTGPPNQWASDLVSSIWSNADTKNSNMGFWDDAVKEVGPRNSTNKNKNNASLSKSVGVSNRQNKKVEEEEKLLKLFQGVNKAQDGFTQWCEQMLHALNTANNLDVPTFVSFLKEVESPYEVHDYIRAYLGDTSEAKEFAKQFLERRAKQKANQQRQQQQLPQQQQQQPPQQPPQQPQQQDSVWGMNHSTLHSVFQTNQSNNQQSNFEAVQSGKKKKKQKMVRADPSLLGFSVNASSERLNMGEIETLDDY
On the procedure: as §1

Assay [7] addresses DEPDC1B 7-110 DEP (domain begin residue: 7, domain end residue: 110), Q8WUY9. The method, then:
as §1

Assay [8] deals with DCTN1 26-97 CAP_GLY (domain begin residue: 26, domain end residue: 97), Q14203. The method, then: as §1
Sequence of DCTN1 26-97 CAP_GLY (domain begin residue: 26, domain end residue: 97), Q14203 (Q14203 whole entry): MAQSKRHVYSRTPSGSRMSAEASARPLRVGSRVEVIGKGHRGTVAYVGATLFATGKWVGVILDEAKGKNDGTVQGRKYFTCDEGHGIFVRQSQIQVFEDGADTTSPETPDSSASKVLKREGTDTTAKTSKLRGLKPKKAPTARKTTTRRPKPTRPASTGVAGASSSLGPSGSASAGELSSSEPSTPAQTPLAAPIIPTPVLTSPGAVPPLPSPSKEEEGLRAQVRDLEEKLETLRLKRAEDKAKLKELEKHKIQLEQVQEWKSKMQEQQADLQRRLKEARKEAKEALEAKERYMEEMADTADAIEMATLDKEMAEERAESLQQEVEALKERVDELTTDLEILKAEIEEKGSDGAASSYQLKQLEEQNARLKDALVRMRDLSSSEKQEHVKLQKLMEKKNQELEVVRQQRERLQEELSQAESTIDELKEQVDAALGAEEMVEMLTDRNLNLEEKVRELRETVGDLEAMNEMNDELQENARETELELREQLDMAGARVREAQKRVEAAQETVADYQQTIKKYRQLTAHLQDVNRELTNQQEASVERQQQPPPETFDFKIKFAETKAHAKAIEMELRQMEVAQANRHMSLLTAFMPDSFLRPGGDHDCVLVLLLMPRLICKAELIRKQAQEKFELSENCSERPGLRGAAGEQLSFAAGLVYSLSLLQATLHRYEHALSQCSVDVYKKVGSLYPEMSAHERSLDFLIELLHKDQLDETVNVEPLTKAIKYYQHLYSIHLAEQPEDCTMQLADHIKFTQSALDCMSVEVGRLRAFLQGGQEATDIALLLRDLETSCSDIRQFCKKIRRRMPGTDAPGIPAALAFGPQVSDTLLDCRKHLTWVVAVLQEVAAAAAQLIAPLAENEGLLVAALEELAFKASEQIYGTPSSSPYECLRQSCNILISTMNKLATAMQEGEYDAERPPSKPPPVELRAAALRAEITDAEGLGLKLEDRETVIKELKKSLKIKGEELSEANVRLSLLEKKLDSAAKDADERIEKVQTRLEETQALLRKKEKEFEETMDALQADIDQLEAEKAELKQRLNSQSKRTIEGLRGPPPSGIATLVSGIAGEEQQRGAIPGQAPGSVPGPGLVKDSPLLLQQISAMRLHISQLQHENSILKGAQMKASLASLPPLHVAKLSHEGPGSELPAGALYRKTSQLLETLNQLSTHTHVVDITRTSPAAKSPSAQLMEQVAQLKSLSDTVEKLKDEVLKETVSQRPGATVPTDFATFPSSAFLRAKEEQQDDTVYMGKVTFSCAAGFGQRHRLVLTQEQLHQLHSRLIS

Here are results for 28 molecules from the supplement of paper PMC7724964.

Sequence of DEPDC1B 7-110 DEP (domain begin residue: 7, domain end residue: 110), Q8WUY9 (Q8WUY9 whole entry): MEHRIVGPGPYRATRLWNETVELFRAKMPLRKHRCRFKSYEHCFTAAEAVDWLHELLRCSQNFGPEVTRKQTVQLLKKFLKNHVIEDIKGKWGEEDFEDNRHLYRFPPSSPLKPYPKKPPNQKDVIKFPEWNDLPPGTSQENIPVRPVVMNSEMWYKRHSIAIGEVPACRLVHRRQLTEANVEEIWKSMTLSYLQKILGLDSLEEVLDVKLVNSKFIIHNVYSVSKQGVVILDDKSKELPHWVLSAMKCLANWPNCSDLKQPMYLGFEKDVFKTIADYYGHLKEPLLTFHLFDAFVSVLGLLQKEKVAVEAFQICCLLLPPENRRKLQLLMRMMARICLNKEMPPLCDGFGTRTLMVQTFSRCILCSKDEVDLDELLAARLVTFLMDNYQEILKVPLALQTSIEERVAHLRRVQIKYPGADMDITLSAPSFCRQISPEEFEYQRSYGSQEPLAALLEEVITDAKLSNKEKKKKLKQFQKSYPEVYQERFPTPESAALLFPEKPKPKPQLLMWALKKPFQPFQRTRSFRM

B1: unnamed (peptide)
chain: NSMSYMDIVWHSFDTI
Turning to B1, the “phage ELISA signal ratio” value in assay [1] worked out at 19.2.

B2: unnamed (peptide)
chain: MTWTATWYASDPYMEV
For the molecule B2, the “phage ELISA signal ratio” value in assay [1] was found to be 28.8.

B3: unnamed (peptide)
chain: MDSWHYDMIPGEWLRV
Turning to B3, the “phage ELISA signal ratio” value in assay [1] was 34.3.

B4: unnamed (peptide)
chain: DDGWMMDWWHQAQLQM
With B4, the “phage ELISA signal ratio” value in assay [2] is 6.22.

B5: unnamed (peptide)
chain: HWIDSWEGFRARVIPS
B5: the “phage ELISA signal ratio” value in assay [3] was determined as 12.6.

B6: unnamed (peptide)
chain: QQWDPSWYYPQELVKM
Turning to B6, in assay [1], the “phage ELISA signal ratio” value was found to be 20.5.

B7: unnamed (peptide)
chain: WPNLEWMWDDEDMQFH
Consider B7, for which the “phage ELISA signal ratio” value in assay [4] turned out to be 15.5.

B8: unnamed (peptide)
chain: RDEAHMEWHFPSIWLT
As to B8, in assay [3], the “phage ELISA signal ratio” value was 16.2.

B9: unnamed (peptide)
chain: EPPGWEVRQPGMVQVQ
As to B9, the “phage ELISA signal ratio” value in assay [5] was found to be 16.9; in assay [6], 17.5.

B10: unnamed (peptide)
chain: DLPYEWSHFWDSIEHH
Take B10: the “phage ELISA signal ratio” value in assay [7] stood at 4.2.

B11: unnamed (peptide)
chain: SQPEQMQWHTYDPYDL
As to B11, the “phage ELISA signal ratio” value in assay [1] is 30.4.

B12: unnamed (peptide)
chain: MPVWWEDWYWDWKSMH
For the molecule B12, in assay [2], the “phage ELISA signal ratio” value was determined as 6.24.

B13: unnamed (peptide)
chain: EVFDLISWDDGMWHSV
For the molecule B13, the “phage ELISA signal ratio” value in assay [4] came to 28.8.

B14: unnamed (peptide)
chain: WDGQAWHLSDPYLWEM
With B14, the “phage ELISA signal ratio” value in assay [1] is 17.9.

B15: unnamed (peptide)
chain: SPFVYDIVDLGFPSIM
Turning to B15, in assay [4], the “phage ELISA signal ratio” value is 22.5.

B16: unnamed (peptide)
chain: EMLAGNEFRAMMDEYY
With B16, the “phage ELISA signal ratio” value in assay [2] is 7.5.

B17: unnamed (peptide)
chain: MSDPPTLEHWEYMSWE
Regarding B17, the “phage ELISA signal ratio” value in assay [8] turned out to be 12.

B18: unnamed (peptide)
chain: MEWTWEQWDLGADYVK
In the case of B18, the “phage ELISA signal ratio” value in assay [8] is 21.2.

B19: unnamed (peptide)
chain: QFDLWMRNVMLDFWAD
Regarding B19, in assay [2], the “phage ELISA signal ratio” value turned out to be 11.2.

B20: unnamed (peptide)
chain: DQQQWDDMDWLATWML
B20: the “phage ELISA signal ratio” value in assay [4] came to 32.5.

B21: unnamed (peptide)
chain: TIPPGYFKWVGEVRDE
In the case of B21, in assay [5], the “phage ELISA signal ratio” value came to 16.3.

B22: unnamed (peptide)
chain: WQATDYPQQPPPGWKE
Consider B22, for which the “phage ELISA signal ratio” value in assay [5] came out at 18.9.

B23: unnamed (peptide)
chain: HDVWASSWNWDDFRLN
Consider B23, for which the “phage ELISA signal ratio” value in assay [3] came out at 12.7.

B24: unnamed (peptide)
chain: GETHLMFSNMMEFYKY
Turning to B24, the “phage ELISA signal ratio” value in assay [2] amounted to 19.9.

B25: unnamed (peptide)
chain: HGMDYLNREFPWDWWT
Take B25: the “phage ELISA signal ratio” value in assay [8] came to 16.6.

B26: unnamed (peptide)
chain: WLDYNDWLEMDHWEYV
In the case of B26, the “phage ELISA signal ratio” value in assay [4] came to 23.8.

B27: unnamed (peptide)
chain: QDEWVPWQLWSQWESI
With B27, the “phage ELISA signal ratio” value in assay [8] came out at 26.4.

B28: unnamed (peptide)
chain: GMSPLIEWPEEWWWLD
Consider B28, for which the “phage ELISA signal ratio” value in assay [4] was found to be 21.
